Data taken from PubChem BioAssay AID598 (SRMLSC, 2007).
The whole screen tested about 85,000 compounds, of which about 5,100 (6%) were called active. This is one part of a sample in which actives are shown more often than they occur. Values without a mark were called inactive.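 How the source made its calls: active means viability at or below 40%; inactive means viability above 40%.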

Experiment: H69AR cell viability reduction – human, 86K library, primary screen (AID 598);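 further: multidrug resistant small cell line overexpressing MRP-1 efflux transporter; 100% = mean luminescence of untreated control wells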
Conditions: H69AR lung tumor viability, ATP luminescence, 72 h; at 10 µM; active compounds read low

SMILES | viability
COc1ccc(-c2nnco2)cc1OC | 107%
Cc1ccccc1NC(=O)NCc1ccco1 | 99.6%
CCOC(=O)c1ccc2c(c1)nc(SCC(=O)NC(C)C)n2CC | 84%
CCCc1nc2ccccc2c(C(=O)OCC(=O)c2ccc3c(c2)NC(=O)CO3)c1CC | 43.2%
CCOC(=O)C1CCc2nc3ccccc3c(=O)n21 (stereo unspecified) | 96.6%
CN(Cc1nc2ccccc2c(=O)[nH]1)Cc1cc(=O)oc2ccc3ccccc3c12 | 91%
O=C(Nc1ccc(Cl)cc1)c1cc2nc(C3CC3)cc(C(F)(F)F)n2n1 | 79.5%
COc1cccc2cc(C(=O)N3CCN(C(=O)c4ccccc4)CC3)c(=O)oc12 | 89.3%
CC(C)OC(=O)CN1C(=O)C(=O)c2ccccc21 | 13.1% (active)
COCC(=O)Nc1ccc(Br)cc1 | 101%
COc1ccc(-c2cn(-c3ccc(C)cc3)c(=O)n2CC(=O)Nc2ccc(OC)c(OC)c2)cc1 | 76.5%
COc1ccc(C(C#N)Nc2ccc(C)cc2)cc1 (stereo unspecified) | 89.5%
CCn1nccc1C(=O)Nc1ccc(Cl)c(Cl)c1 | 77%
CCCCn1c(SCC(=O)NCCc2ccc(OC)c(OC)c2)nc2c1c(=O)n(C)c(=O)n2C | 86.6%
CCCOC(=O)c1[nH]c2c(c1C)C(=O)CC(c1cccs1)C2 (stereo unspecified) | 34.2% (active)
CCOc1ccccc1C(=O)NCCCn1ccnc1 | 98.9%
N#CC1=C(N)Oc2c(sc3ccccc23)C1c1ccco1 (stereo unspecified) | 14.4% (active)
COc1ccc(-c2nc(-c3ccccc3)no2)c(OC)c1 | 69.4%
COc1ccc(S(=O)(=O)N/N=C\c2ccc(OC)c(COc3ccc(C)cc3[N+](=O)[O-])c2)cc1 | 29.6% (active)
Cc1ccc(S(=O)(=O)C2(S(=O)(=O)c3ccc(C)cc3)CCCC2)cc1 | 18.3% (active)
CCCCNS(=O)(=O)c1ccc(S(=O)(=O)n2cnc3ccccc32)cc1 | 88.8%
CC(=O)c1ccc2c(c1)c1ccccc1n2CC(C)C | 73.2%
COc1cc(CC(=O)NCc2cccs2)cc(OC)c1OC | 106%
Cc1ccc(NS(=O)(=O)c2c(C)[nH]c(=O)[nH]c2=O)cc1C | 112%

SMILES | viability
CN(Cc1ccccc1)C(=O)COc1ccccc1 | 97.9%
Cc1[nH]n(-c2cccc(Cl)c2)c(=O)c1/C=N/n1c(C)nc2ccccc2c1=O | 29.1% (active)
CCCOC(=O)c1[nH]c2c(c1C)C(=O)CC(c1cc(OC)c(OC)c(OC)c1)C2 (stereo unspecified) | 80.3%
O=C(CN1CCN(c2ncc(C(F)(F)F)cc2Cl)CC1)Nc1ccc2c(c1)OCO2 | 105%
COc1c(C)cccc1C(=O)Nc1cc(Cl)ccc1N1CCOCC1 | 82.7%
Cc1noc(C)c1CSCC(=O)Nc1nc2ccc(Oc3ccccc3)cc2s1 | 76.8%
CCOC(=O)N1CCN(C(=O)CN(C2CCCCC2)S(C)(=O)=O)CC1 | 84.9%
COc1ccc(-c2nnc(SCc3cccnc3)o2)cc1 | 53.3%
O=C(CC1(O)C(=O)N(CN2CCOCC2)c2ccccc21)c1ccccc1 (stereo unspecified) | 79.9%
Cc1ccc(-c2noc(CSc3nnc(-c4ccncc4)n3-c3ccc(F)cc3)n2)cc1 | 27.9% (active)
CC(C)Cn1c(N)c(C(=O)NCc2cccs2)c2nc3ccccc3nc21 | 1.75% (active)
Oc1c(Cl)cc(Cl)c(Cl)c1Cc1c(O)c(Cl)cc(Cl)c1Cl | 13.5% (active)
CCN1C(=O)C(CC(=O)Nc2cc(C)ccc2C)SC1=Nc1ccc(S(N)(=O)=O)cc1 (stereo unspecified) | 97.3%
C=C(C)CSc1nc(N)c2c3c(sc2n1)CCC3 | 92.1%
CC(C)(C)c1ccc(NC(=O)NCc2ccco2)cc1 | 39.5% (active)
CC(=O)Oc1ccc(NC(=O)CCC2CCCCC2)c(C(=O)O)c1 | 101%
COC(=O)CSc1nc(C)c2ccc(OC)cc2n1 | 86.5%
COc1ccc(CN(C(=O)CSc2nnc(-c3ccc(OC)c(OC)c3)o2)c2ccc(F)cc2)cc1 | 65.2%
CCn1c(=O)cc(OCC(=O)NCCCN2CCN(c3cccc(Cl)c3)CC2)c2ccccc21 | 43.8%
Cc1cc(C)c2[nH]c(=O)c(C(c3nnnn3Cc3ccc4c(c3)OCO4)N3CCCC3)cc2c1 (stereo unspecified) | 68.1%
Cc1cc(-n2nc(C)cc2C)n2nc(C)c(-c3ccccc3)c2n1 | 68.4%
C=CCn1c(SCCOc2ccc(OC)cc2)nnc1C(NC(=O)c1ccc(OC)cc1)C(C)C (stereo unspecified) | 64%
Cc1ccc(CN(C(=O)c2sc3ccccc3c2Cl)C2CCS(=O)(=O)C2)cc1 (stereo unspecified) | 18.5% (active)
Cc1ccc(N(CC(=O)Nc2cccc(N(C)S(C)(=O)=O)c2)S(C)(=O)=O)cc1 | 85.4%

SMILES | viability
O=c1c2ccccc2nc2n1C1(CCCCC1)Cc1ccccc1-2 | 83.7%
N=c1n(Cc2ccc(Cl)cc2)c2ccccc2n1CC(O)c1ccco1 (stereo unspecified) | 14.7% (active)
Cc1cc(C)c(S(=O)(=O)N2C=CC(C(F)(F)F)=NCC2)c(C)c1 | 109%
Cc1cccc2c1N(CC(=O)OC(C)C)C(=O)C2=O | 71.7%
COc1cc(C(=O)N(Cc2ccc(N(C)C)cc2)C2CCS(=O)(=O)C2)cc(OC)c1OC (stereo unspecified) | 80.1%
Cc1ccc(NC(=O)N2CCC(O)(c3cccnc3)CC2)cc1 | 78.4%
Cn1c2c(c(=O)n(C)c1=O)C(c1cccc([N+](=O)[O-])c1)Nc1ccccc1O2 (stereo unspecified) | 88.5%
COc1ccc(CC(=O)Nc2ccc(-c3nnc(-c4ccccc4)o3)cc2)cc1 | 58.1%
CCOC(=O)c1c(N=CN(C)C)c(C#N)c2n1CCCC2 | 90.8%
CS(=O)(=O)N(CC(=O)Nc1ccc(Cl)c(Cl)c1)C1CCCCC1 | 16.6% (active)
COc1ccc(Nc2nc(=O)[nH]nc2C)cc1 | 95.5%
CCOC(=O)/C(C#N)=C\c1c(C)cc(C)c(COC(C)=O)c1C | 95.1%
CCCCN1C(=O)/C(=C2/C=CC=CN2C)SC1=S | 90.2%
O=C(NC1=NCCS1)c1ccc(Cl)s1 | 93.3%
S=C1NC(c2ccccc2)=NCN1c1ccc(Br)cc1 | 88.9%
CCOCCn1c(C(C)C)nc2ccccc21 | 102%
Cc1nnc(C)n1/N=C/c1ccc(C(C)C)cc1 | 106%
CCCn1c(C(Cc2ccccc2)NC(=O)COC)nc2ccccc21 (stereo unspecified) | 92.9%
O=C(c1ccc(Cl)cc1)c1ccc(OCC(O)CN2CCCCC2)cc1 (stereo unspecified) | 64.1%
Cc1cc(C)cc(N(CC(=O)N2CC=C(c3ccccc3)CC2)S(=O)(=O)c2c(C)noc2C)c1 | 22.6% (active)
CCOn1c(SC(C)C)nc2ccccc2c1=O | 103%
O=C(NCc1ccccc1)C1CCCN(S(=O)(=O)c2cccs2)C1 (stereo unspecified) | 95.6%
Cc1ccc(-c2cc(C(=O)NCC3CCCO3)c3ccccc3n2)o1 (stereo unspecified) | 87.9%
Fc1ccc(N2CCN(Cc3cnc(Oc4ccc(Br)cc4)s3)CC2)cc1 | 90.4%

SMILES | viability
OCCCN1c2ccccc2Nc2nnc(-c3ccccc3)cc21 | 39.4% (active)
CCOc1ccc(C(O)Cn2c(=N)n(CCN3CCCCC3)c3ccccc32)cc1 (stereo unspecified) | 44.7%
COc1ccc(N(CC(=O)NC2CCCCC2)C(=O)CNC(=O)c2ccco2)c(OC)c1 | 97.8%
CCn1c(=O)c(=O)n(CC)c2cc(S(=O)(=O)N3CCc4ccccc43)ccc21 | 27.2% (active)
Cc1csc(NC(=O)CN2CCCCCC2)n1 | 95.1%
O=C(NCCN1CCN(Cc2ccccc2)CC1)c1cc2c(=O)[nH]c3ccccc3c2s1 | 1.91% (active)
CCOC(=O)N1CCN(C(=O)c2ccc(CN(c3ccc(C)c(C)c3)S(C)(=O)=O)cc2)CC1 | 70.5%
CCn1c(CC(=O)Nc2ccc(C)cc2)nnc1SCC(=O)Nc1nc(C)cs1 | 111%
CCOc1ccc(NC(=O)CN(C)CC(=O)Nc2cccc(Cl)c2C)cc1OCC | 48.5%
Cc1ccc(SCC(=O)Nc2ncc(C)s2)cc1 | 94.5%
CCC(=O)Nc1ccc(S(=O)(=O)NCC2CCCO2)cc1 (stereo unspecified) | 90.7%
CC(C)(C)C(=O)c1cnc(Nc2ccccc2)s1 | 55%
COc1ccc(Br)cc1/C=N/n1c(C)nnc1C | 28.1% (active)
Cn1c(Cn2nnc3ccccc32)nnc1SCC(=O)c1ccccc1F | 79.3%
COC(=O)c1ccccc1Oc1c(F)c(F)nc(N2CCOCC2)c1F | 67.1%
Cn1c(=O)c2c(ncn2CC(COCc2ccccc2Cl)OCc2ccccc2Cl)n(C)c1=O (stereo unspecified) | 77.7%
Cc1cc(C(=O)Nc2ccccc2N2CCOCC2)c2ccccc2n1 | 67.9%
COc1ccc(-n2c(SCC(=O)Nc3sc4c(c3C#N)CCCC4)nnc2-c2ccc(O)cc2)cc1 | 11.8% (active)
COc1ccccc1-c1c(C)nn2c(C)c(C(C)=O)cnc12 | 89.8%
CC(C)CC(N=C1NC(C)(C)Cc2ccccc21)C(=O)O (stereo unspecified) | 108%
C/C(=N\NS(=O)(=O)c1ccc(Br)cc1)c1cccs1 | 110%
O=S(=O)(Cc1cc(Sc2ccccc2)nc(-c2ccccc2)n1)c1ccccc1 | 84.3%
OC(CNCC1CCCO1)Cn1c2ccc(Br)cc2c2cc(Br)ccc21 (stereo unspecified) | 1.09% (active)
CC(=O)c1cccc(NC(=O)Nc2ccc(C)cc2)c1 | 95.3%

SMILES | viability
O=C(c1cc(-c2cccs2)on1)N1CCCCC1 | 97.2%
Cc1ccc(NC(=O)CSCC(=O)N2CCOCC2)cc1 | 93.9%
CSc1nc2ccc(S(=O)(=O)N3CCc4ccccc43)cc2s1 | 64.1%
CCN1CCN(C(=O)C2(NC(=O)Nc3cccc(F)c3)CCCCC2)CC1 | 90.9%
CCc1c(C)nc2cc(-c3cccs3)[nH]n2c1=O | 91.8%
CN1CCN(CC(=O)Nc2sc3c(c2C#N)CCC(C(C)(C)C)C3)CC1 (stereo unspecified) | 2.42% (active)
Cn1c(=O)c(=O)n(C)c2cc(S(=O)(=O)NCCc3ccccc3)ccc21 | 94.1%
CC(C)CNC(=O)CC(c1ccccc1)c1c(O)ccc2ccccc12 (stereo unspecified) | 92.8%
Cc1ccc(C)c(N2C(=O)CS/C2=N\NC(=O)c2ccccc2Cl)c1 | 101%
CCOC(=O)N1CCN(C(=O)c2ccc(S(=O)(=O)c3ccc(C)cc3)c(NC(C)=O)c2)CC1 | 85.8%
Cc1ccc(/C=N/NC(=O)Cn2nc(C)c(Br)c2C)o1 | 102%
Cc1ccc(S(=O)(=O)N(C)C2(C)CCS(=O)(=O)C2)cc1 (stereo unspecified) | 109%
CCOC(=O)c1sc(=S)n(-c2cccc(OC)c2)c1N | 97.3%
Cc1oc(-c2ccccc2Cl)[n+]([O-])c1C | 85.9%
COc1ccccc1NC(=O)CSc1nc2sc(C)c(C)c2c(=O)n1Cc1ccco1 | 58.9%
CCC(c1nnnn1Cc1ccco1)N(CCc1ccccc1)Cc1cc2ccc(OC)cc2[nH]c1=O (stereo unspecified) | 23.2% (active)
O=C(COC(=O)c1n[nH]c2ccccc12)NCc1ccccc1 | 96.7%
COC(=O)c1cn(-c2ccccc2)nc1-c1cccnc1 | 108%
O=C(COc1ccc(Cl)cc1)NCCSc1ccccc1 | 95.3%
Cc1nnc(NCCO)c2ccccc12 | 89.8%
